In the library only some 0.74% were active in any assay of this set; here they are far more common.
Akt phos inh – blocks phosphorylation of Akt | Neuro2A IGF-stimulated pAkt S473 HTRF, 20 min; active compounds read low | activity change, % for hits at 50 µM | hit rate 0.32% among 360,000; in the data active = activity change below about -80%; inconclusive = mostly about -51% to -80%; note: % is set by controls: 0 for no effect and ±100 for the full control effect
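Neuro2A cells (4,500/well, DMEM with 0.5% FBS) were treated with compound at a single 50 µM final concentration, stimulated with 6 nM IGF for 20 min at 37 °C, and lysed. Phospho-Akt Ser473 was read by HTRF as 665/615 ratio ×10^4.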
CCT modulator – cytosolic chaperonin activity modulation. purified chaperonin ATPase assay, HTRF ADP detection, 30 min. activity change, % (test concentration not listed), hits read low. hit rate 0.3% among 360,000; in the data active = activity change below about -30%; note: % is set by controls: 0 for no effect and ±100 for the full control effect
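ATPase activity: ADP formed was measured by HTRF Transcreener (665/615 nm ratio) after 30 min at 37 deg C with 10 uM ATP. Compounds screened at one 76 uM concentration against 40 or 20 nM TRiC in Tris pH 7.4/KCl/MgCl2/DTT buffer.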
TCR act – T cell receptor activation; AID 504894; 330,000 tested, under 10 active; primary human leukocytes, anti-CD3, IL-2 HTRF, 48 h; Potency, µM (highest dose often 9.22 µM), for inactives: at the highest dose activation of IL-2 secretion, usual class: activators; active = well fitted activation curve with a large enough effect; inconclusive = small, poorly fitted or top-dose-only effect, or another doubt; inactive = no such curve, though single readings can be large or run the other way; note: % of control where 0% means no effect
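IL-2 produced over 48 hr by a-CD3 bead-stimulated primary human leukocytes exposed to compounds was detected with a homogeneous time-resolved FRET immunoassay, 665nm acceptor signal after 320nm excitation.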
TSHR antag – human thyrotropin receptor antagonism. P16473. TSHR-expressing cells, TSH-stimulated cAMP HTRF, 2 h; active compounds read low. activity change, negative = inhibition, % at 11.5 µM. hit rate 0.2% among 330,000;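 active = activity change below a set negative limit, meaning inhibition stronger than a set level, cut at about -70% in these data; inconclusive = activity change between two set negative limits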; note: % is set by controls: 0 for no effect and ±100 for the full control effect
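TSHR-expressing cells were treated with compounds, then stimulated with TSH at EC80 (4nM final) for 2 hours at 37 deg C. Cellular cAMP was measured by HTRF competition between lysate cAMP and cAMP-d2 for a cryptate-labelled anti-cAMP antibody.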
* = called active by the depositor; i = inactive; ? = inconclusive; nt = no result shown; [ ] = another dose, or the depositor's remark.

SMILES	Akt phos inh	CCT modulator	TCR act	TSHR antag
CCC(=O)Nc1c(C(=O)N2CCN(c3ccccn3)CC2)cnn1-c1ccc(C)cc1	i	2	0%[46.1 µM]	0
O=C(O)c1cccc(NC2=C(Cl)C(=O)c3ccccc3C2=O)c1	i	-3	-1%	-83*
COc1ccc2[nH]c(CN3CCC(CO)(CCOc4ccccc4)CC3)c(C)c2c1	i	0	2%	4
COc1cccc(-c2nnc(SCC(=O)Nc3cc(C)ccc3OC)n2N)c1	-119%*	-4	0%	-3
CSc1ccc(CN2CCC(C(=O)NCc3ccc(C)cc3)CC2)cc1	i	1	4%	7
CC(Cc1ccccc1)NC(=O)CN1C(=O)c2ccccc2S1(=O)=O (stereo not given)	i	-1	-3%	-10
CCOC(=O)c1c(C)[nH]c(C)c1S(=O)(=O)NCCc1ccco1	i	2	4%	3
O=C(O)Cc1csc2ccccc12	-126%*	2	-3%	2
CN(CC(=O)Nc1ccccc1Cl)C(=O)COC(=O)c1nc(Cl)c(Cl)c(Cl)c1Cl	i	-2	7%	-89*
CC1=CCC2C(=O)N(c3ccc(C(=O)Nc4ccccc4Cl)cc3)C(=O)C2C1 (stereo not given)	i	-3	-5%	-82*
CCn1c(CNC(=O)C2CCCCC2)cc2ccccc21	i	-52*	3%	-1
Cc1nc2ccc(NC(=O)c3ccc(Cl)c([N+](=O)[O-])c3)cc2s1	i	0	1%[46.1 µM]	-6
Cc1cccc(NC(=O)/C(=C\c2ccco2)NC(=O)c2cccs2)c1	-110%*	1	9%	2
COc1cc(NC(=O)c2ccc(-c3ccc(F)c(F)c3)c3ccoc23)cc(OC)c1OC	i	-2	nt	nt
CN(CC(=O)Nc1cccc(F)c1)C(=O)/C=C/c1cn(Cc2ccccc2)nc1-c1cccnc1	i	-3	-9%	-8
CCCCOC(=O)Nc1ccc(S(=O)(=O)Nc2ccc([N+](=O)[O-])cc2)cc1	i	0	-8%[46.1 µM]	-19
CCN(CC)C1=C(Cl)C(=O)C(Cl)C12OCCO2 (stereo not given)	i	-2	6%	5
CC(=O)c1sc(-c2ccc(Cl)cc2)cc1N	i	1	1%	-25
CN(C)c1ccc(NC(=O)C2C3C=CC(C3)C2C(=O)O)cc1 (stereo not given)	i	-2	13%	-89*
COc1ccc(/C=C(\C)C(=O)c2c(C)cc(C)[nH]c2=O)cc1	i	2	3%	nt
c1ccc(Nc2nnc(SCc3cccc4ccccc34)s2)cc1	-114%*	-1	8%	-9
Cc1noc(C)c1CSc1nnc(-c2c[nH]c3ccccc23)n1-c1ccc(Cl)cc1	-115%*	0	5%	-9
COc1cccc(NC(=S)N2CCCN(Cc3ccc(F)cc3)C2)c1	i	-1	-4%	-104*
CS(=O)(=O)N1CCCC(C(=O)Nc2ccc3c(c2)OCCO3)C1 (stereo not given)	i	0	nt	-4
CCCCS/C(N)=N/N=C/c1ccccc1O	-111%*	-2	2%	-12
SMILES	Akt phos inh	CCT modulator	TCR act	TSHR antag
OCC[C@@H]1C[C@H](O)[C@@H](O)[C@@]2(OCCCc3cc(C(F)(F)F)ccc32)O1	i	-3	nt	nt
CCN(CC(=O)Nc1ccc(NC(C)=O)cc1)CC(=O)Nc1cccc(Cl)c1	i	-71*	1%	6
O=C(NC1CCCCC1)NC1CCN(CC(=O)N2CCOCC2)CC1	-107%*	-2	-3%	4
CCC(C)(C)NC(=O)c1ccc2c(c1)N(CC(=O)OC)C(=O)C(C)(C)O2	i	-2	-27%	6
Cc1cc(N2CCN(C(=O)Oc3ccc([N+](=O)[O-])cc3)CC2)c2ccccc2n1	i	0	nt	nt
O=S(=O)(c1cccc(NC(=S)Nc2ccc(Br)cc2Cl)c1)N1CCOCC1	i	-63*	5%	6
Cc1cccc(-c2nc(CS(=O)CC(=O)NCCc3ccc(Cl)cc3)c(C)o2)c1 (stereo not given)	i	0	0%	25
CCC1CCCCN1C(=O)C(=O)c1cn(CC(=O)N(CC)CC)c2ccccc12 (stereo not given)	i	0	12%	-26
COCCNC(=O)C1(C)CCN(C(=O)c2ccc(OC)c(F)c2)C1 (stereo not given)	i	1	nt	nt
COc1ccc(N2CC(C(=O)N3CCC4(CC3)CC(=O)c3ccccc3O4)CC2=O)cc1 (stereo not given)	i	-56*	-7%	-14
O=C(Nc1cccc(Cl)c1)c1cc(N=Nc2ccc([N+](=O)[O-])cc2Cl)ccc1O	i	-1	8%	-98*
O=S(=O)(/C=C/c1ccccc1)n1cnc2ccccc21	-118%*	0	-6%	2
COc1ccc(NC(=O)c2cc3c(=O)n(C)c4ccccc4c3n2C)cc1Cl	i	-4	-3%	-5
O=C(c1cc2n(n1)C(C(F)(F)F)CC(c1ccco1)N2)N1CCc2ccccc2C1 (stereo not given)	i	3	-1%	nt
CC(C)c1csc(CN2CCN(Cc3ccc(F)cc3)C(CCO)C2)n1 (stereo not given)	i	1	6%	12
CCOC(=O)C1CCN(C(=O)COC(=O)COc2ccc(Cl)cc2)CC1	i	-30*	-2%	3
N=C1/C(=C\c2ccc(-c3cccc(C(=O)O)c3)o2)C(=O)N=C2SC=C(c3ccccc3)N12	i	-2	-2%	-33
COc1ccc(OC)c(/C=C(\C)C(=O)c2c(C)cc(C)[nH]c2=O)c1	i	-42*	-1%	nt
CCOC(=O)CSc1ncnc2c1sc1nc(N3CCOCC3)c3c(c12)CCCC3	-84%*	-1	2%	-3
Cc1cc(=O)oc2c(C)c(OC(C)C(=O)NCC3CCC(C(=O)O)CC3)ccc12 (stereo not given)	i	-1	-1%	-2
Nc1ccn(Cc2ccccc2F)n1	i	-1	-5%	-72*
O=C(OCc1ccccc1)c1ccc(Br)o1	-107%*	-4	2%	-3
Cc1ccc(C(C(=O)NCc2ccccc2)N(C(=O)c2ccccn2)c2ccccc2)o1 (stereo not given)	i	-1	-21%	23
CCc1ccc(NS(=O)(=O)c2cc3c4c(c2)CCN4C(=O)CC3)cc1	i	-61*	6%	2
O=C(O)c1ccc(S(=O)(=O)N[C@H](Cc2ccc(O)cc2)C(=O)O)cc1	nt	nt	nt	-4
SMILES	Akt phos inh	CCT modulator	TCR act	TSHR antag
CCOC(=O)c1c(C)[nH]c(C(=O)/C(C#N)=C/c2ccc(OCC)cc2)c1C	i	-119*	4%[46.1 µM]	15
N#Cc1nc(Cc2cccc3ccccc23)oc1NCc1ccc(F)cc1	-108%*	-1	-3%	-1
CCOC(=O)Cn1c(-c2cccnc2Cl)nc2cc(C)c(C)cc21	i	-34*	-1%	-1
CCN1CCN(C2=C(NS(=O)(=O)c3ccc(C)cc3)C(=O)c3ccccc3C2=O)CC1	i	-1	7%	-79*
CCOP(=O)(c1ccccc1)C(O)c1ccccc1 (stereo not given)	i	-3	-3%[46.1 µM]	-1
Cc1noc(C)c1-c1ccc2ncnc(NCc3cccc(-c4ccccc4)c3)c2c1	nt	nt	nt	-30
